Our source for the growth values is PubChem BioAssay (NCI).

Several values for one entry are separate records, joined by “and”; a condition that tells them apart may be missing. Identical values can stand only once. Compounds without any hit were thinned out: in the full panel of roughly 83,000, 20% have a hit.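 Activity criterion: percent growth below 10, measured after cells in 96-well plates were exposed to a single compound concentration for 48 hours.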 Activity calls are given as the source filed them.

What all share (assay): NCI-60 one-dose screen, 48 h (100 = growth as untreated, 0 = no growth, -100 = all killed)
What all share (conditions): 10 µM unless noted

For test [1], the system named is SR leukemia.
The subject of test [2] is RPMI-8226 leukemia.
The subject of test [3] is OVCAR-8 ovarian.
Test [4] has as its system OVCAR-5 ovarian.
The test system of test [5] is OVCAR-4 ovarian.
Test [6] concerns SK-OV-3 ovarian.
For test [7], the system named is IGROV1 ovarian.
Test [8] deals with OVCAR-3 ovarian.
Test [9] concerns HS 578T breast.
Test [10] concerns NCI/ADR-RES ovarian.

As for `CN(C=O)c1ccccc1`, the growth in test [1] was 101% (inactive); in [2] it was 91% (inactive); in test [3], 96.6% (inactive); in test [4], 100% (inactive); in test [5], 85.3% (inactive); in test [6] it was 86.7% (inactive). Moreover, the growth is 102% (inactive) in test [7], 110% (inactive) in test [8], 100% (inactive) in [9] and 97.4% (inactive) in test [10].
For the compound `Nc1nc(N)c2cc(S(=O)(=O)c3ccccc3)ccc2n1`, the growth was 22% (inactive) and 47.4% (inactive) in test [1]; 51% (inactive) and 54.5% (inactive) in test [2]; 38% (inactive) and 43.5% (inactive) in test [3]; 39.2% (inactive) and 75.8% (inactive) in test [4]; 54% (inactive) in test [5]; 62.1% (inactive) and 52.1% (inactive) in test [6]. Further, the growth in test [7] is 36.6% (inactive) and 58.6% (inactive); in [8] it was 53.9% (inactive) and 59.7% (inactive); in [9] it was 65.8% (inactive) and 73.4% (inactive); in test [10], 41.2% (inactive) and 50.2% (inactive).
For the compound `CC1OS(=O)OC1C` (centres undefined), the growth was 93.5% (inactive) in [1]; 105% (inactive) and 106% (inactive) in [2]; 101% (inactive) and 97.9% (inactive) in test [3]; 102% (inactive) and 97.6% (inactive) in test [4]; 99.6% (inactive) and 118% (inactive) in test [6]; 105% (inactive) in test [7]. In addition, the growth in [8] was 103% (inactive) and 106% (inactive); in test [9], 98.3% (inactive); in [10] it was 107% (inactive) and 99.7% (inactive).
As to `Cc1cc(NC(=O)NC(=O)c2ccccc2N(C)C)ccc1Oc1ncc(Br)cn1`, the growth was 11.9% (inactive) and 22.4% (inactive) in [1]; -9.68% (active) and 20.4% (inactive) in test [2]; 51.9% (inactive) in test [3]; 34.1% (inactive) and 78.5% (inactive) in test [4]; 15.8% (inactive) and 48.7% (inactive) in test [5]; 45% (inactive) and 59.9% (inactive) in test [6]. Moreover, the growth was -12% (active) and 54.7% (inactive) in test [7]; 0.0582% (active) and 16.2% (inactive) in test [8]; 23.8% (inactive) and 40% (inactive) in [9]; 5.74% (active) and 23.3% (inactive) in [10].
Turning to `O=S(=O)(O)c1ccc2cc(O)ccc2c1`, the growth in test [1] was 101% (inactive); in test [2] it was 106% (inactive); in [3], 102% (inactive); in [4] it was 107% (inactive); in test [5], 112% (inactive); in [6], 104% (inactive). The growth in test [7] was 109% (inactive); in [8], 112% (inactive); in test [9], 104% (inactive); in test [10], 105% (inactive).
Consider `COC(=O)c1nc(=S)[nH]c(C(=O)OC)c1C(=O)c1ccccc1`, for which the growth in test [1] was 113% (inactive); in test [2], 107% (inactive); in test [3] it was 110% (inactive); in test [4], 106% (inactive); in [5], 106% (inactive); in test [6] it was 111% (inactive). For the same compound, the growth in test [7] is 101% (inactive); in test [8], 112% (inactive); in [9] it was 99% (inactive); in test [10], 108% (inactive).
On to `CS(=O)(=O)c1nsc(N)n1`, for which the growth in [1] is 98.8% (inactive); in test [2], 106% (inactive); in [3] it was 104% (inactive); in [4], 97.3% (inactive); in test [5] it was 103% (inactive); in test [6] it was 95.4% (inactive). In addition, the growth in test [7] is 101% (inactive); in test [8] it was 107% (inactive); in [9] it was 103% (inactive); in [10], 104% (inactive).
Regarding `O=C1C2=C(Nc3cc(Cl)ccc3N2)OC1c1c[nH]c2ccc(COc3ccccc3)cc12` (centres undefined), the growth in test [1] was 85.4% (inactive); in [2], 59.3% (inactive); in [3] it was 46.9% (inactive); in [4], 88.2% (inactive); in [5], 31.8% (inactive); in [6], 26.7% (inactive). Moreover, the growth in test [7] was 65.3% (inactive); in test [8], 55.1% (inactive); in [9], 29.6% (inactive); in [10] it was 51.4% (inactive).
As to `CSc1nc(N)c(N)c(N)n1`, the growth in [1] was 90.8% (inactive); in test [2], 102% (inactive); in test [3], 103% (inactive); in test [4] it was 120% (inactive); in [5], 103% (inactive); in [6] it was 81.3% (inactive). For the same compound, the growth is 108% (inactive) in test [7], 113% (inactive) in test [8], 111% (inactive) in test [9] and 110% (inactive) in [10].
Consider `COc1ccc2nccc(Cl)c2c1`, for which the growth is 101% (inactive) in test [1]; 110% (inactive) in test [2]; 108% (inactive) in [3]; 102% (inactive) in [4]; 118% (inactive) in test [5]; 111% (inactive) in test [6]. Further, the growth is 105% (inactive) in test [7], 102% (inactive) in [8], 103% (inactive) in [9] and 104% (inactive) in [10].
On to `COCCNC(C)=O`, for which the growth in test [1] was 118% (inactive); in test [2], 114% (inactive); in test [3], 114% (inactive); in test [4], 94.9% (inactive); in test [5], 104% (inactive); in test [6], 102% (inactive). Also, the growth is 106% (inactive) in test [7], 113% (inactive) in test [8], 106% (inactive) in test [9] and 120% (inactive) in test [10].
For `O=c1[nH]nnc2cc(Cl)ccc12`, the growth in [1] is 117% (inactive) and 102% (inactive); in test [2], 112% (inactive) and 109% (inactive); in test [3], 95.2% (inactive) and 98.2% (inactive); in test [4], 103% (inactive) and 96.5% (inactive); in test [5], 124% (inactive) and 98.8% (inactive); in test [6] it was 114% (inactive) and 117% (inactive). Besides, the growth in test [7] is 104% (inactive) and 116% (inactive); in [8], 100% (inactive) and 123% (inactive); in test [9] it was 126% (inactive) and 123% (inactive); in test [10], 106% (inactive) and 97.5% (inactive).
